The source made the active and inactive calls. How the source made its calls: active means hit-call score of the fitted dose curve at least 0.9, where 1 is the maximum; inactive means score below 0.9.
Read-out: not listed separately
Experiment: BSK_BT_Bcell_Proliferation: Viability Assessment in the BioMAP Diversity Plus: BT Assay for B cell Proliferation (AID 2284227)
Conditions: primary human B cells with PBMC
Procedure, shortened: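 SRB-based protein staining (0.1% SRB after 10% TCA fixation, 560 nm) quantifies proliferation in human B cells co-cultured with PBMC, 72 h post-dosing, with signal gain scored relative to DMSO negative control.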

Chain of Tumor necrosis factor (Homo sapiens) (P01375 whole entry, looked up): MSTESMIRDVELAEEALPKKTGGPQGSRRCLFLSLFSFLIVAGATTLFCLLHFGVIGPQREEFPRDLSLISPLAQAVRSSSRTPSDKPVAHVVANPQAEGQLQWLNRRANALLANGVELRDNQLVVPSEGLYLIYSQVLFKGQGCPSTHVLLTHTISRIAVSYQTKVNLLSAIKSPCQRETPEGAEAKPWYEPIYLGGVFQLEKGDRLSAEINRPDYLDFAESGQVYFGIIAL

Row | SMILES | outcome | AC50
1 | CCCCCCC(O)CCCCCCCCCCC(=O)OC (configuration not stated) | inactive | 
2 | Cc1cc(-n2nc3ccc(Cl)cc3n2)c(O)c(C(C)(C)C)c1 | inactive | 
3 | Oc1cccc2ccccc12 |  | 2.2 µM (active)
4 | CN(C)c1ccc(C(c2ccccc2)c2ccc(N(C)C)cc2)cc1 |  | 29 µM (active)

Read-out: Interleukin 17A (IL17A), IL17A (gene 3605)
Experiment: BSK_BT_xIL17A: BioMAP Diversity Plus: BT Assay for Interleukin 17A (IL17A) Biomarker Activity (AID 2284229)
Conditions: primary human B cells with PBMC
Procedure, shortened: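 Chemicals were added to a human B cell and PBMC co-culture. After 24 h, secreted IL-17A was measured with Luminex xMAP. Curves were fitted in the positive direction, with DMSO wells as baseline.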

Row | SMILES | outcome | AC50
5 | CCCCCCC(O)CCCCCCCCCCC(=O)OC (configuration not stated) | inactive | 
6 | Cc1cc(-n2nc3ccc(Cl)cc3n2)c(O)c(C(C)(C)C)c1 | inactive | 
7 | Oc1cccc2ccccc12 | inactive | 
8 | CN(C)c1ccc(C(c2ccccc2)c2ccc(N(C)C)cc2)cc1 |  | 20 µM (active)

Read-out: Tumor necrosis factor (Homo sapiens) (UniProt P01375)
Experiment: BSK_BT_xTNFa: BioMAP Diversity Plus: BT Assay for Tumor necrosis factor alpha (TNF-alpha) Biomarker Activity (AID 2284230)
Conditions: primary human B cells with PBMC
Procedure, shortened: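 Compounds were added to a B cell plus PBMC co-culture, and after 24 h secreted TNF-alpha was quantified with Luminex xMAP technology, with responses fitted upward from the DMSO control.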

Row | SMILES | outcome | AC50
9 | CCCCCCC(O)CCCCCCCCCCC(=O)OC (configuration not stated) | inactive | 
10 | Cc1cc(-n2nc3ccc(Cl)cc3n2)c(O)c(C(C)(C)C)c1 | inactive | 
11 | Oc1cccc2ccccc12 | inactive | 
12 | CN(C)c1ccc(C(c2ccccc2)c2ccc(N(C)C)cc2)cc1 |  | 33.1 µM (active)

Read-out: Vascular cell adhesion molecule 1 (VCAM1), VCAM1 (gene 7412)
Experiment: BSK_MyoF_VCAM1: BioMAP Diversity Plus: MyoF Assay for Vascular cell adhesion molecule 1 (VCAM1) Biomarker Activity (AID 2284231)
Conditions: primary human lung fibroblasts
Procedure, shortened: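 Steps: fibroblasts from human lung exposed to compound; biomarker quantified by ELISA at 24 h; values analysed for upward change over the DMSO baseline.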

Row | SMILES | outcome
13 | CCCCCCC(O)CCCCCCCCCCC(=O)OC (configuration not stated) | inactive
14 | Cc1cc(-n2nc3ccc(Cl)cc3n2)c(O)c(C(C)(C)C)c1 | inactive
15 | Oc1cccc2ccccc12 | inactive
16 | CN(C)c1ccc(C(c2ccccc2)c2ccc(N(C)C)cc2)cc1 | inactive

Read-out: Collagen I, COL1A1 (gene 1277)
Experiment: BSK_MyoF_CollagenI: BioMAP Diversity Plus: MyoF Assay for Collagen I Biomarker Activity (AID 2284238)
Conditions: primary human lung fibroblasts
Procedure, shortened: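 Multiplexed primary human lung fibroblast system; Collagen I measured by ELISA at 24 h post-dose. Increases are referenced to DMSO.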

Row | SMILES | outcome
17 | CCCCCCC(O)CCCCCCCCCCC(=O)OC (configuration not stated) | inactive
18 | Cc1cc(-n2nc3ccc(Cl)cc3n2)c(O)c(C(C)(C)C)c1 | inactive
19 | Oc1cccc2ccccc12 | inactive
20 | CN(C)c1ccc(C(c2ccccc2)c2ccc(N(C)C)cc2)cc1 | inactive

Read-out: Collagen III, COL3A1 (gene 1281)
Experiment: BSK_MyoF_CollagenIII: BioMAP Diversity Plus: MyoF Assay for Collagen III Biomarker Activity (AID 2284239)
Conditions: primary human lung fibroblasts
Procedure, shortened: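 Compounds are added to primary human lung fibroblasts and left for 24 hours. Collagen III is then quantified by ELISA. Analysis takes DMSO as baseline and fits increases in signal.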

Row | SMILES | outcome | AC50
21 | CCCCCCC(O)CCCCCCCCCCC(=O)OC (configuration not stated) | inactive | 
22 | Cc1cc(-n2nc3ccc(Cl)cc3n2)c(O)c(C(C)(C)C)c1 | inactive | 
23 | Oc1cccc2ccccc12 |  | 5.51 µM (active)
24 | CN(C)c1ccc(C(c2ccccc2)c2ccc(N(C)C)cc2)cc1 | inactive | 

Read-out: Interleukin 2 (IL2), IL2 (gene 3558)
Experiment: BSK_BT_xIL2: BioMAP Diversity Plus: BT Assay for Interleukin 2 (IL2) Biomarker Activity (AID 2284245)
Conditions: primary human B cells with PBMC
Procedure, shortened: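 The BT system combines human B cells with peripheral blood mononuclear cells. Twenty-four hours after chemical dosing, secreted IL-2 was measured with xMAP bead technology, and responses were analyzed as increases over DMSO controls.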

Row | SMILES | outcome | AC50
25 | CCCCCCC(O)CCCCCCCCCCC(=O)OC (configuration not stated) | inactive | 
26 | Cc1cc(-n2nc3ccc(Cl)cc3n2)c(O)c(C(C)(C)C)c1 | inactive | 
27 | Oc1cccc2ccccc12 | inactive | 
28 | CN(C)c1ccc(C(c2ccccc2)c2ccc(N(C)C)cc2)cc1 |  | 34.3 µM (active)

Read-out: Basic fibroblast growth factor (bFGF), FGF2 (gene 2247)
Experiment: BSK_MyoF_bFGF: BioMAP Diversity Plus: MyoF Assay for Basic fibroblast growth factor (bFGF) Biomarker Activity (AID 2284246)
Conditions: primary human lung fibroblasts
Procedure, shortened: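 Chemicals are added to human lung fibroblast cultures and incubated 24 h. bFGF is then measured by ELISA, while parallel cultures receive SRB staining for total protein as a cytotoxicity check. Data are fitted upward against DMSO.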

Row | SMILES | outcome
29 | CCCCCCC(O)CCCCCCCCCCC(=O)OC (configuration not stated) | inactive
30 | Cc1cc(-n2nc3ccc(Cl)cc3n2)c(O)c(C(C)(C)C)c1 | inactive
31 | Oc1cccc2ccccc12 | inactive
32 | CN(C)c1ccc(C(c2ccccc2)c2ccc(N(C)C)cc2)cc1 | inactive

— PubChem BioAssay (EPA / NIEHS)
